According to PubChem BioAssay (Tox21):
Inconclusive results are not listed. Values without a mark were called inactive. Calls follow the shape of the dose curve; as a rule, active = well fitted curve in the direction sought with a large enough effect in the repeat runs; inconclusive = weak or mixed curves; inactive = no such curve, though single readings can be large; an effect the other way counts as inactive or inconclusive.

Assay: qHTS assay to identify small molecule antagonists of the retinoid acid receptor (RAR) signaling pathway - cell viability counter screen (AID 1159551); also: nearly all actives have a fitted effect of over 35% in size
Conditions: C3RL4 cells viability, ATP luminescence (CellTiter-Glo), 6 h; series mostly up to 92.4 µM; activity change, negative = cytotoxicity: at the top concentration
Outline: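 C3RL4 cells were seeded overnight at 37 C, then treated with compounds plus 1 uM (final) retinol for 6 h at 37 C. Viability was read as ATP by CellTiter-Glo luminescence after 30 min at room temperature.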
% is scaled to controls: 0 for no effect and ±100 for the full control effect.

| Structure (SMILES) | activity change, negative = cytotoxicity |
| --- | --- |
| CN(CCOc1ccc(NS(C)(=O)=O)cc1)CCc1ccc(NS(C)(=O)=O)cc1 | -1.38% [at 42.5 µM] |
| CCCCCCOC(=O)CC | 0.623% |
| O=S(=O)(O)CCN1CCN(CCO)CC1 | 3.6% |
| Cc1cc(C(C)(C)C)c(O)c(C)c1CC1=NCCN1 | -0.0388% [at 42.5 µM] |
| CC(C)(C)c1n[nH]c(=S)n(N)c1=O | -0.51% |
| CCC(C)NC(N)=O (centres undefined) | 1.15% |
| Oc1cn2c(n1)Nc1ccc(Cl)c(Cl)c1C2 | 3.75% [at 19 µM] |
| Cc1nc2n(c(=O)c1CCN1CCC(c3noc4cc(F)ccc34)CC1)CCC[C@H]2O | 0.276% [at 19 µM] |
| NS(=O)(=O)c1ccc(NC(=O)CCC(=O)O)cc1 | 2.53% [at 42.5 µM] |
| C=C(C)C(=O)OCC(C)(C)COC(=O)C(=C)C | 1.16% |
| CCCCCCCCSCC | 3.32% |
| C=C(C)C1CCC(C)(O)CC1 (centres undefined) | 3.15% |
| On1nnc2ccccc21 | 3.03% |
| NC(CO)C(=O)NNCc1ccc(O)c(O)c1O (centres undefined) | -0.771% [at 42.5 µM] |
| O=C(CCNNC(=O)c1ccncc1)NCc1ccccc1 | 0.469% [at 42.5 µM] |
| CC(C)NCC(O)COc1cccc2[nH]ccc12 (centres undefined) | -1.78% [at 42.5 µM] |
| N[C@@H](COP(=O)(O)O)C(=O)O | -0.284% [at 19 µM] |
| O=C1CC(c2ccc(Cl)cc2)CC(=O)N1 | 0.813% [at 42.5 µM] |
| CCOc1cc(NC(C)=O)ccc1C(=O)OC | 3.03% [at 42.5 µM] |

| Structure (SMILES) | activity change, negative = cytotoxicity |
| --- | --- |
| CCOC(=O)c1ncn2c1CN(C)C(=O)c1cc(F)ccc1-2 | -0.267% [at 42.5 µM] |
| CC(C)N(c1ccccc1)C(C)C | 1.15% |
| CC(C)(C)c1nnc(NS(=O)(=O)c2ccc(N)cc2)s1 | 2.66% [at 42.5 µM] |
| C=CCCCCCCCCCCCC | 0.266% |
| CCCN1C[C@H](CSC)C[C@@H]2c3cccc4[nH]cc(c34)C[C@H]21 | -0.569% [at 42.5 µM] |
| CC(C)NCC(O)COc1ccc(COCCOC(C)C)cc1 (centres undefined) | 1.03% [at 42.5 µM] |
| COCCOCCOCCOCCOCCO | 0.597% |
| N#Cc1ccc(C(=O)O)cc1 | 2.49% |
| Cc1ccccc1C(=O)Nc1ccc(C(=O)N2CCCC(N(C)C)c3ccccc32)cc1 (centres undefined) | -0.0178% [at 42.5 µM] |
| COCCOC(=O)C1=C(C)NC(C)=C(C(=O)OC(C)C)C1c1cccc([N+](=O)[O-])c1 (centres undefined) | 0.84% [at 42.5 µM] |
| CN1CCN(CC(=O)N2c3ccccc3C(=O)Nc3cccnc32)CC1 | 0.488% [at 8.39 µM] |
| CCCCCCCCOS(=O)(=O)O | -0.164% |
| CC(=O)NCc1c(I)c(NC(C)=O)c(I)c(C(=O)O)c1I | 2.51% [at 42.5 µM] |
| CC(C)C[C@H](NC(=O)CNC(=O)[C@H](Cc1ccc(O)cc1)NC(=O)[C@H](CO)NC(=O)[C@H](Cc1c[nH]c2ccccc12)NC(=O)[C@H](Cc1cnc[nH]1)NC(=O)[C@@H]1CCC(=O)N1)C(=O)N[C@@H](CCCN=C(N)N)C(=O)N1CCC[C@H]1C(=O)NCC(N)=O (stereo in doubt) | 0.852% [at 42.5 µM] |
| COc1cc(C(=S)N2CCOCC2)cc(OC)c1OC | 4.17% [at 42.5 µM] |
| COc1ccc(C2CNC(=O)C2)cc1OC1CCCC1 (centres undefined) | -0.267% [at 42.5 µM] |
| CC(C)(C)NC(N)=O | 0.82% |
| Cc1ccc(C=O)cc1C | -0.593% |
| CN1C(C)(C)CCCC1(C)C | -0.709% [at 42.5 µM] |

Assay: qHTS assay to identify small molecule agonists of the retinoic acid receptor (RAR) signaling pathway (AID 1159553)
Conditions: C3RL4 RARE luciferase reporter, agonist, 6 h; series mostly up to 73.3 µM; activation: at the top concentration
Outline: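 C3RL4 cells carrying a RARE luciferase reporter were plated overnight at 37 C, then exposed to compounds in DMSO for 6 hr at 37 C and 5% CO2. Luminescence was read 30 min after luciferase reagent addition at room temperature.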

| Structure (SMILES) | activation [%] |
| --- | --- |
| Cc1ccccc1C(=O)Nc1ccc(C(=O)N2CCCC(N(C)C)c3ccccc32)cc1 (centres undefined) | -11 |
| CC(C)C[C@H](NC(=O)CNC(=O)[C@H](Cc1ccc(O)cc1)NC(=O)[C@H](CO)NC(=O)[C@H](Cc1c[nH]c2ccccc12)NC(=O)[C@H](Cc1cnc[nH]1)NC(=O)[C@@H]1CCC(=O)N1)C(=O)N[C@@H](CCCN=C(N)N)C(=O)N1CCC[C@H]1C(=O)NCC(N)=O (stereo in doubt) | -5.54 |
| CN1C(C)(C)CCCC1(C)C | 0.624 |

Assay: qHTS assay to identify small molecule antagonists of the estrogen related receptor (ERR) signaling pathway - cell viability counter screen (AID 1224818);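 also: viability measured after 17.5 h of compound exposure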
Conditions: ERR reporter cell line viability counter screen; series mostly up to 46.1 µM; viability change, negative = cytotoxic: at the top concentration
Outline: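 ERR reporter cells plated 6 h at 37 C/5% CO2, then compounds in DMSO pin-transferred and incubated 17.5 h at 37 C. Viability read as CellTiter-Fluor fluorescence after 30 min at 37 C.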

| Structure (SMILES) | viability change, negative = cytotoxic [%] |
| --- | --- |
| CN(CCOc1ccc(NS(C)(=O)=O)cc1)CCc1ccc(NS(C)(=O)=O)cc1 | 6.71 |
| Cc1cc(C(C)(C)C)c(O)c(C)c1CC1=NCCN1 | 4.34 |
| NC(CO)C(=O)NNCc1ccc(O)c(O)c1O (centres undefined) | 4.95 |
| O=C(CCNNC(=O)c1ccncc1)NCc1ccccc1 | -1.57 |
| CC(C)NCC(O)COc1cccc2[nH]ccc12 (centres undefined) | 2.07 |
| N[C@@H](COP(=O)(O)O)C(=O)O | 8.75 |
| CCOC(=O)c1ncn2c1CN(C)C(=O)c1cc(F)ccc1-2 | 12.5 |
| CCCN1C[C@H](CSC)C[C@@H]2c3cccc4[nH]cc(c34)C[C@H]21 | -0.649 |
| CC(C)NCC(O)COc1ccc(COCCOC(C)C)cc1 (centres undefined) | 2.58 |
| COCCOC(=O)C1=C(C)NC(C)=C(C(=O)OC(C)C)C1c1cccc([N+](=O)[O-])c1 (centres undefined) | -12.1 |
| CN1CCN(CC(=O)N2c3ccccc3C(=O)Nc3cccnc32)CC1 | 11.8 |
| COc1ccc(C2CNC(=O)C2)cc1OC1CCCC1 (centres undefined) | 8.98 |

Assay: qHTS assay to identify small molecule antagonists of the estrogen related receptor (ERR) signaling pathway (AID 1224819;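 also: luminescence from an ERR-driven luciferase reporter measured with One-Glo reagent; nearly all actives have a fitted effect of over 50% in size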)
Conditions: ERR reporter cell line, luciferase inhibition; series mostly up to 46.1 µM; activity change, negative = inhibition: at the top concentration
Outline: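 ERR reporter cells were plated at 2,000 cells/well and left 6 h at 37 C/5% CO2 before pin-tool transfer of compounds in DMSO. After 18 h at 37 C, One-Glo was added and luminescence was read 30 min later at room temperature.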

| Structure (SMILES) | activity change, negative = inhibition [%] |
| --- | --- |
| NC(CO)C(=O)NNCc1ccc(O)c(O)c1O (centres undefined) | 3.37 |
| CN1CCN(CC(=O)N2c3ccccc3C(=O)Nc3cccnc32)CC1 | -6.76 |
| COc1ccc(C2CNC(=O)C2)cc1OC1CCCC1 (centres undefined) | -12.2 |

Assay: qHTS assay to identify small molecule agonists of the estrogen related receptor (ERR) signaling pathway (AID 1224820)
Conditions: ERR reporter cell line, luciferase agonist mode; series mostly up to 46.1 µM; activation: at the top concentration
Outline: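 Quantitative HTS of the LOPAC library used NTP ERR reporter cells treated 18 h at 37 C. Signal is luminescence after One-Glo addition and a 30 min room-temperature incubation.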

| Structure (SMILES) | activation [%] |
| --- | --- |
| NC(CO)C(=O)NNCc1ccc(O)c(O)c1O (centres undefined) | 17.6 |
| CN1CCN(CC(=O)N2c3ccccc3C(=O)Nc3cccnc32)CC1 | -5.13 |
| COc1ccc(C2CNC(=O)C2)cc1OC1CCCC1 (centres undefined) | -11.8 |
